Laboratory results: PubChem BioAssay (NCI)
The panel holds about 83,000 compounds, 20% with a hit somewhere; the sample as a whole holds those more often.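 A percent growth of 40 corresponds to 60% growth inhibition; 0 means no net growth; -100 means all cells died. Active threshold: below 10.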 Activity calls are given as the source filed them.

Legend:
Experiment in all cases: NCI-60 one-dose screen, 48 h (100 = growth as untreated, 0 = no growth, -100 = all killed)
Conditions in all cases: 10 µM unless noted
T-47D breast = tested on: T-47D breast
BT-549 breast = tested on: BT-549 breast
MDA-MB-435 melanoma = tested on: MDA-MB-435 melanoma
SW-620 colon = tested on: SW-620 colon
MCF7 breast = tested on: MCF7 breast
HCT-116 colon = tested on: HCT-116 colon
HCC-2998 colon = tested on: HCC-2998 colon
KM12 colon = tested on: KM12 colon

Measured: growth

COc1ccc(-c2nc(SCC(C)C)nc(Nc3ccc(C(=O)O)cc3)c2C#N)cc1
inactive: T-47D breast 87.3% | BT-549 breast 85.6% | MDA-MB-435 melanoma 99.5% | SW-620 colon 102% | MCF7 breast 67.2% | HCT-116 colon 85.1% | HCC-2998 colon 97.7% | KM12 colon 91.8%

O=C1NCCN1/N=C/c1c(Cl)nc2n1CCS2
inactive: T-47D breast 119% | BT-549 breast 97.7% | MDA-MB-435 melanoma 112% | SW-620 colon 103% | MCF7 breast 106% | HCT-116 colon 93.5% | KM12 colon 101%

Cn1cnc2nc[nH]c2c1=S
inactive: T-47D breast 96% | BT-549 breast 98.6% | MDA-MB-435 melanoma 109% | SW-620 colon 99.8% | MCF7 breast 94.2% | HCT-116 colon 106% | KM12 colon 105%

CC[C@H](Nc1ncnc2nc[nH]c12)c1nc2cccc(NCc3ccc(C(=O)NO)nc3)c2c(=O)n1-c1ccccc1
active: T-47D breast 6.8% | HCT-116 colon 9.03%
inactive: BT-549 breast 13.3% | MDA-MB-435 melanoma 25.4% | SW-620 colon 47.2% | MCF7 breast 13.3% | HCC-2998 colon 67.6% | KM12 colon 60.9%

CCOC(=O)c1c(C)oc2ncnc(Nc3ccc(NC(=O)Nc4ccc(CC)cc4)cc3)c12
inactive: T-47D breast 78.3% | BT-549 breast 84.5% | MDA-MB-435 melanoma 102% | SW-620 colon 113% | MCF7 breast 94.9% | HCT-116 colon 78.8% | KM12 colon 103%

O=C(Nc1ccc(Cl)c(Cl)c1)O/N=C\c1c(Cl)ccc([N+](=O)[O-])c1Cl
active: T-47D breast -46.8% | BT-549 breast -6.07% | MDA-MB-435 melanoma -31% | SW-620 colon -79.3% | MCF7 breast -62.9% | HCT-116 colon -83.5% | HCC-2998 colon -64.7% | KM12 colon -71.8%

COC1NC(Cl)=C(C#N)C(C#N)(C#N)C1(C)C (stereo unspecified)
inactive: T-47D breast 112% | BT-549 breast 97% | MDA-MB-435 melanoma 124% | SW-620 colon 95.9% | MCF7 breast 124% | HCT-116 colon 108% | KM12 colon 111%

CCCCCCCCCCCCCCCCNC(=S)N/N=C/c1ccc(OC)cc1
inactive: T-47D breast 103% | BT-549 breast 104% | MDA-MB-435 melanoma 107% | SW-620 colon 107% | MCF7 breast 102% | HCT-116 colon 89.6% | KM12 colon 97.9%

CCOc1nc(-c2ccccc2)cc2c(O)c(C(=O)N/N=C/c3ccccc3O)[nH]c(=O)c12
inactive: T-47D breast 94% | BT-549 breast 97.8% | MDA-MB-435 melanoma 113% | SW-620 colon 74.9% | MCF7 breast 72.8% | HCT-116 colon 88.3% | KM12 colon 80.6%

Cc1nn(-c2ccccc2)c(N)c1N=C1NC(=O)/C(=C/c2ccc(Cl)cc2)S1
inactive: T-47D breast 74.4% | BT-549 breast 75.8% | MDA-MB-435 melanoma 66.9% | SW-620 colon 82.2% | MCF7 breast 70.9% | HCT-116 colon 83.6% | KM12 colon 78.3%

CCCCCCCCCCCCCCCCCC(=O)Nc1ccc(O)cc1
inactive: T-47D breast 93.6% | BT-549 breast 62.8% | MDA-MB-435 melanoma 107% | SW-620 colon 98.6% | MCF7 breast 98.9% | HCT-116 colon 106% | KM12 colon 100%

C[n+]1c2ccccc2c(Nc2ccc(NS(=O)(=O)CCCCN=C(N)N)cc2)c2ccc(N)cc21
inactive: T-47D breast 21.9% | BT-549 breast 88.7% | MDA-MB-435 melanoma 87.8% | SW-620 colon 59.1% | MCF7 breast 19.7% | HCT-116 colon 37.3% | HCC-2998 colon 40.6% | KM12 colon 42.3%

COc1ccc(/C=C/C(=O)/C=C/c2cc3ccccc3[nH]c2=O)cc1
active: HCT-116 colon -30.8%
inactive: T-47D breast 57.1% | BT-549 breast 64.9% | MDA-MB-435 melanoma 13.6% | SW-620 colon 36.4% | MCF7 breast 14.5% | KM12 colon 27.6%

CCCCCc1ccnc(CC(=O)c2ccc(OC)cc2)c1
inactive: T-47D breast 82.3% | BT-549 breast 93.8% | MDA-MB-435 melanoma 102% | SW-620 colon 88.4% | MCF7 breast 87.4% | HCT-116 colon 78.2% | KM12 colon 99.9%

COc1ccc2nc3cc(Cl)ccc3c(NCCCNC(C)=O)c2c1
inactive: T-47D breast 38.1% | BT-549 breast 88.7% | MDA-MB-435 melanoma 41.3% | SW-620 colon 27% | MCF7 breast 15.8% | HCT-116 colon 21% | KM12 colon 30.7%

C=CCNCCC#N
inactive: T-47D breast 96.3% | BT-549 breast 105% | MDA-MB-435 melanoma 109% | SW-620 colon 110% | MCF7 breast 99.5% | HCT-116 colon 100% | KM12 colon 115%

COC(=O)[C@H](Cc1cn(C)cn1)NC(=O)[C@@H](NC(=O)Nc1cc(C(F)(F)F)cc(C(F)(F)F)c1)C(C)(C)C
active: T-47D breast -63.9% [100 µM] | BT-549 breast -90.4% [100 µM] | MDA-MB-435 melanoma -89.3% [100 µM] | SW-620 colon -46.4% [100 µM] | MCF7 breast -59.2% [100 µM] | HCT-116 colon -91.5% [100 µM] | KM12 colon -88.7% [100 µM]

COc1ccc(/C=N/c2cc(C(C)(C)C)nn2-c2ccccc2)cc1
inactive: T-47D breast 85.8% | BT-549 breast 128% | MDA-MB-435 melanoma 95.5% | SW-620 colon 101% | MCF7 breast 88.8% | HCT-116 colon 92.8% | HCC-2998 colon 132% | KM12 colon 104%
